SMILES strings stand for the structures. This is part of a sample that, as a whole, favours compounds with a hit. Of some 83,000 tested, about 20% had one in any assay.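 Activity criterion: percent growth below 10, measured after cells in 96-well plates were exposed to a single compound concentration for 48 hours.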 A number with no mark means an inactive call. Calls of active or inactive are those of the source.

For the experiment, the system named is MDA-MB-468 breast. Briefly: NCI-60 one-dose screen, 48 h (100 = growth as untreated, 0 = no growth, -100 = all killed). The conditions noted are these: 10 µM unless noted.
In the case of `N=C(N)c1ccc(-c2ccc(/C=C/c3ccccc3)s2)cc1`, the growth is -67.3% (active).

For `Oc1cccc(-c2nc3sccn3c2-c2ccncn2)c1`, the growth is 83%.

Turning to `CNCCCNc1ccnc2cc(Cl)ccc12`, the growth is -85% (active).

Turning to `COc1cc(C(=O)n2nc(N3CCN(C)CC3)c3cc(N)ccc32)cc(OC)c1OC`, the growth is 0.604% (active).

As to `CCCn1nc(C(=O)N(C)Cc2ccccc2)c2c1CCC(N1CCc3ccccc31)C2` (stereo unspecified), the growth was 92.8%.

`COCCc1n(Cc2ccc3ccccc3c2)c2ccccc2[n+]1Cc1ccc2ccccc2c1`: the growth is -23.4% (active).

For `O=C(CN1C(=O)c2ccccc2S1(=O)=O)Nc1nc(-c2cc3ccccc3oc2=O)cs1`, the growth is 100%.

In the case of `CC(=O)c1cc(-c2ccccc2N)n(-c2ccc3c(c2)OCO3)c1C`, the growth was 30.5%.

Consider `CC[C@@H]1NC(=O)[C@H]([C@H](O)[C@H](C)C/C=C/c2ccc(CN3C(=O)CCCC3=O)cc2)N(C)C(=O)[C@H](C(C)C)N(C)C(=O)[C@H](CC(C)C)N(C)C(=O)[C@H](CC(C)C)N(C)C(=O)[C@@H](C)NC(=O)[C@H](C)NC(=O)[C@H](CC(C)C)N(C)C(=O)[C@H](C(C)C)NC(=O)[C@H](CC(C)C)N(C)C(=O)CN(C)C1=O`, for which the growth was 13.4%.

Turning to `CN(C)c1ccc(C2(Cl)c3ccccc3N(C)c3ccccc32)cc1`, the growth was 50.8%.

In the case of `CC/C(C)=C(\C)C(=O)O`, the growth was 106%.

In the case of `CNC(=O)c1ccccc1Sc1ccc2c(/C=C/c3ccccn3)n[nH]c2c1`, the growth is 28%.

For `Cc1cc2c3ccccc3ccc2[n+]2ccccc12`, the growth is -60.6% (active).

Turning to `COc1ccc(-c2n[nH]nc2-c2cc(OC)c3c(c2OC)OCO3)cc1`, the growth was -24.1% (active).

As to `CN1CCN(CCCn2c(=O)c3sc4ncccc4c3n3nnc(-c4ccccc4)c23)CC1`, the growth is -62% (active).

With `CCc1cccc(Cl)c1`, the growth was 113%.

Values taken from PubChem BioAssay (NCI).
